High-throughput results as filed in PubChem.
BoNT-A LC inh2: blocks Botulinum neurotoxin A light chain protease. hit rate 0.17% among 360,000. multiplex microsphere protease substrate cleavage, flow cytometry. inhibition, % at 10 µM. AID 588499; further: plate controls were buffer without enzyme for full effect and enzyme alone for no effect
Anthrax LF inh2: anthrax lethal factor protease inhibition; hit rate 0.12% among 360,000; multiplex microsphere protease cleavage assay, LF; inhibition, % at 10 µM; P15917; further: plate controls were buffer without enzyme for full effect and enzyme alone for no effect
Target sequence (P15917 whole entry, looked up): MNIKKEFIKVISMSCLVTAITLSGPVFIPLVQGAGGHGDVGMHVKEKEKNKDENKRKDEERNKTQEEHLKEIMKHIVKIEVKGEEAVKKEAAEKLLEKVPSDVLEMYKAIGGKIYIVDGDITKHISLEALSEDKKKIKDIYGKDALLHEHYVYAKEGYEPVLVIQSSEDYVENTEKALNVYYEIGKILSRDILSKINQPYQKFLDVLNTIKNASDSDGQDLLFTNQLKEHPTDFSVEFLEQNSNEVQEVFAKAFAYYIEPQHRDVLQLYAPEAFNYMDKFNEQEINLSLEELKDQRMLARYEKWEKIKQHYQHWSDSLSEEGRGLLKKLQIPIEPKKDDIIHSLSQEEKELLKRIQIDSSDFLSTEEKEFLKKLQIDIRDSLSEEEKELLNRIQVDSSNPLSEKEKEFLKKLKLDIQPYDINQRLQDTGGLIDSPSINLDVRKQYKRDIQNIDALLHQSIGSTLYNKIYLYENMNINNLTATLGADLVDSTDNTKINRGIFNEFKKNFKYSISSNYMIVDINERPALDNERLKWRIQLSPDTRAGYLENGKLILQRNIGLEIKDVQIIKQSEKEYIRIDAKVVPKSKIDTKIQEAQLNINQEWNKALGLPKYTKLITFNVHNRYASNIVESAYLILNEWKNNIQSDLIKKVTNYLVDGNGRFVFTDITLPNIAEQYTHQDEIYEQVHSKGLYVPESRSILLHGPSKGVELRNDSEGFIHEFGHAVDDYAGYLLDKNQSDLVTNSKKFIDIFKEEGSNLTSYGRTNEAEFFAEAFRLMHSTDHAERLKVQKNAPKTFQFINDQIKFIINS
Bead autofluor: flagged as autofluorescent in microsphere protease counterscreen. compound autofluorescence counterscreen, microsphere flow cytometry; active compounds read high. fluorescence intensity (concentration not given with the values). hit rate 3.1% among 360,000. AID 624483; in the data active means fluorescence intensity above about 16000; inconclusive means no clear call, values can overlap the other calls
BoNT F protease: BoNT F light chain protease inhibition; Multiplex microsphere protease cleavage assay, flow cytometry; inhibition, % at 10 µM; hit rate 0.22% among 360,000; in the data active means inhibition above about 35%, passing the limit was not always enough; inconclusive means no clear call, values can overlap the other calls; further: plate controls were buffer without enzyme for full effect and enzyme alone for no effect
* marks the source's active call; other numbers are inactive results; ? = inconclusive. The list is not random: actives were taken first. Their share in the collection is about 3.5%. Unless noted, no stated cut-off is given here; in the data, active means inhibition above about 30%; inconclusive means no clear call, values can overlap the other calls; inactive means below that.

SMILES	BoNT-A LC inh2	Anthrax LF inh2	Bead autofluor	BoNT F protease
CCC(=O)Nc1nnc(S(=O)(=O)N(CC)c2ccc(Cl)cc2)s1	-2	3	4343	0
O=C(Nc1ccncc1)Nc1ccc(F)cc1F	1	1	23331*	2
CCN(CC)CCCn1c2c(c(SCC(=O)Nc3ccc4c(c3)OCCO4)nc1=O)CCC2	-3	-2	5626	-7
CCCNS(=O)(=O)c1ccc(OCC(=O)OC)cc1	-1	1	24397*	-3
CCCCCC(=O)Nc1ccc(N2CCN(CC)CC2)c(Cl)c1	-2	2	23051*	-5
O=C(C1CCN(c2ccc(N3CCOCC3)nn2)CC1)N1CCN(c2ccc(F)cc2)CC1	2	-1	22313*	1
Cc1ccc(-n2cnc(N)c2C(=O)c2cccc([N+](=O)[O-])c2)cc1	1	0	4372	?
Cc1ccnc(N2CCC(C(=O)Nc3ccc4c(c3)CCC4)CC2)n1	-1	-2	17140*	-4
Cc1cccc(-n2ncc3c2CCCC3NC(=O)C2CCOCC2)c1C (stereo not drawn)	4	-3	5373	-3
COc1ccccc1NC(=O)Cn1nnc(C(=O)Nc2ccccc2)c1N	0	0	3147	11
CCOc1cccc(-c2nnc(SCC(=O)Nc3cccc(OC)c3)n2N)c1	1	-3	21734*	2
CCCCn1nnnc1C(c1ccccc1)N1CCN(C(=O)c2ccco2)CC1 (stereo not drawn)	-1	-6	4210	1
CC(C)(C)N1OC2CC1c1nc3ccccc3n1C2 (stereo not drawn)	0	1	4197	-6
Cc1ccc2cc(C(c3nnnn3Cc3ccccc3)N3CCN(c4ccccc4)CC3)c(=O)[nH]c2c1 (stereo not drawn)	-1	-4	23279*	-1
O=C(c1cccc(F)c1)N1CCCC(C(=O)N2CCCCCC2)C1 (stereo not drawn)	-1	14	3369	29
COc1cccc(-c2nnc3n2N=C(c2cccc(Br)c2)CS3)c1	?	0	20881*	-5
Cc1ccccc1NC(=S)NC(=O)CCc1ccccc1	-1	4	19923*	-3
CCOC(=O)c1c(N2C(=O)C3C4C=CC(C4)C3C2=O)sc2c1CCC(C)C2 (stereo not drawn)	0	-2	2487	-18
CCN(CC(=O)NCc1cccs1)C(=O)c1ccc(NS(=O)(=O)c2ccc(C(C)=O)cc2)cc1	2	4	5462	-5
Cc1nnc(SCCn2c(N3CC(C)CC(C)C3)nc3c2c(=O)[nH]c(=O)n3C)s1 (stereo not drawn)	-2	-1	23049*	-5
CCn1c(=O)n(CC(=O)N2CC(C)CC(C)C2)c(=O)c2ccccc21 (stereo not drawn)	0	-3	20034*	0
COc1ccc2nc(C)cc(SCC(=O)Nc3c(C)cc(C)cc3C)c2c1	4	0	18106*	2
Cc1cccc(NC(=O)CC2Nc3cccc4cccc(c34)NC2=O)c1 (stereo not drawn)	?	-4	17191*	-7
COC(=O)c1nnn(-c2cc(Cl)cc(Cl)c2)c1C(=O)OC	3	2	4487	?
Cc1ccc(C(C)NC(=O)c2ccncc2)cc1C (stereo not drawn)	1	-4	5880	1
SMILES	BoNT-A LC inh2	Anthrax LF inh2	Bead autofluor	BoNT F protease
COC(=O)c1cc(-c2ccccc2)sc1NC(=O)CN1C(=O)c2ccccc2C1=O	?	-4	23511*	-2
O=C(C1CCCN(S(=O)(=O)Cc2ccccc2)C1)N1CCC(Cc2ccccc2)CC1 (stereo not drawn)	4	-2	21341*	4
COc1ccc2nc(C)cc(SCC(=O)Nc3c(C)cccc3C)c2c1	0	-1	2077	-6
CCOc1ccc(NC(=O)NCCCSC2CCCCC2)cc1	0	1	22514*	0
NC(=O)C1CCN(C(c2ccccc2)c2nnnn2C2CCCC2)CC1 (stereo not drawn)	1	3	3152	13
CSc1ncc(C(=O)Nc2cccc(Cl)c2)c(C)n1	0	5	3798	17
Cc1nn(CC(=O)Nc2ccc3c(c2)nc(CCN2CCCCC2)n3C)c(=O)c2ccccc12	-1	-1	20530*	-1
COc1ccc(N2CCN(CCCNC(=O)C3(S(=O)(=O)c4ccc(Cl)cc4)CC3)CC2)cc1	?	-7	26083*	-16
COc1ccccc1C(=O)NC(CCSC)C(=O)NCC(c1ccco1)N(C)C (stereo not drawn)	-1	-1	21152*	-3
CCC(NS(=O)(=O)c1ccc(C)cc1)C(=O)Nc1ccc(NC(C)=O)cc1 (stereo not drawn)	0	1	2121	2
Cc1ccc(S(=O)(=O)N2CCOCC2)cc1C(=O)Nc1c(C)n(C)n(-c2ccccc2)c1=O	?	-4	22630*	-3
COc1cccc(CN(C)S(=O)(=O)c2c(C)noc2C)c1OC	-4	-1	?	-2
Cc1ccc(CSc2ncn(-c3ccccc3)n2)cc1	?	-5	24543*	-8
COc1ccccc1-c1nnc2n1N=C(c1ccc(O)c(O)c1)CS2	1	-3	15681	-2
COc1ccc(NC(=O)c2oc3cc(C)c(C)cc3c2C)c(OC)c1	-5	2	4751	-79
CC1CCN(c2nc3c(c(=O)n(C)c(=O)n3C)n2CCSc2nc3ccccc3s2)CC1	0	0	9205	4
CC(=O)c1sc(-c2ccc(F)cc2F)nc1C	-1	-19	6742	3
Cc1cc(C)cc(OCC(=O)Nc2nonc2NC(=O)COc2cc(C)cc(C)c2)c1	?	-11	18944*	2
COc1cc(-c2cccc([C@H]3[C@@H]4C=CC[C@@H](C)[C@@H]4C(=O)N3Cc3ccccc3)c2)cc(OC)c1OC	0	-6	3410	-7
O=C(NCC1CC1)c1cccc2c1C(=O)c1ccc(N3CCCC3)cc1S2(=O)=O	2	2	4247	-1
Cc1c(OCc2nn[nH]n2)ccc2c3c(c(=O)oc12)CCC(C)C3 (stereo not drawn)	?	-10	22299*	-1
CCCN1C(=O)CN(C2CCCCCC2)C(=O)C1c1ccc(C)cc1 (stereo not drawn)	-1	2	23066*	-2
COc1ccccc1-c1nnc(SC2CCc3ccccc3NC2=O)s1 (stereo not drawn)	?	2	20615*	-2
CCOC(=O)c1cnc(NCc2ccccc2)nc1C	0	-3	16359*	-1
CCOC(=O)C1CCCN(C(=O)c2ccc(OCC)cc2)C1 (stereo not drawn)	-1	1	24552*	-2
CCc1ccc(NC(=S)N2CCN(S(=O)(=O)c3ccccc3)CC2)cc1	-1	0	6008	3
COc1cc(N)c(Cl)cc1C(=O)NC1CCN(Cc2ccccc2)CC1	1	1	5903	-4
O=C(COC(=O)CCN1C(=O)/C(=C\C=C\c2ccccc2)SC1=S)Nc1cc(F)ccc1F	42*	20	4972	11
COc1ccc(C(=O)OCC(=O)N(C)C2CCS(=O)(=O)C2)cc1Br (stereo not drawn)	1	8	3850	6
COc1ccc(C(=O)NCCS(=O)(=O)N2CCCCCC2)cc1	2	1	?	5
